# Screening data deposited in PubChem by Buhrlage Lab, Dana-Farber Cancer Institute and Novartis Institutes for BioMedical Research (Cambridge, Mass).
# USP28 inh: human USP28 deubiquitinase inhibition; Q96RU2; purified USP28, Ub-rhodamine cleavage fluorescence, 30 min; inhibition, % at 25 µM; hit rate 3% among 47,000; AID 1645857
# USP10 inh: inhibitors of human USP10 deubiquitinase; purified USP10, Ub-rhodamine fluorescence, 60 min; inhibition, % at 20 µM; hit rate 1.1% among 47,000; AID 1645856
# USP30 block: blocks human USP30 ubiquitin-rhodamine cleavage | Q70CQ3 | purified USP30, Ub-rhodamine cleavage fluorescence | inhibition, % at 25 µM | hit rate 5.3% among 47,000 | AID 1645860
# USP17 block: inhibitors of human USP17 deubiquitinase | purified USP17, Ub-rhodamine cleavage fluorescence, 3 h | inhibition, % at 50 µM | hit rate 6.5% among 47,000 | AID 1645855
# USP8 inh: human USP8 deubiquitinase inhibition; purified USP8, Ub-rhodamine cleavage fluorescence, 30 min; inhibition, % at 20 µM; hit rate 4.2% among 47,000
# A number is an active result; i = inactive; nt = not tested or not shown. An excerpt weighted towards active compounds, which were near 13% of everything screened. Rule as the data show it: active = inhibition above about 30%; inactive = the rest.
SMILES,USP28 inh,USP10 inh,USP30 block,USP17 block,USP8 inh
O=C(CCc1nnc2n(Cc3ccccc3)c(=O)c3ccccc3n12)NCCN1CCCC1,i,i,i,i,i
CN1CC2(CCN(C(=O)c3ccc[nH]3)CC2)COc2ccccc2S1(=O)=O,i,i,i,i,i
COc1ccccc1-n1c(SCC(=O)N2CCc3ccccc32)nnc1-c1ccncc1,i,i,i,i,i
CCCN1C=NS(=O)(=O)c2cc(C(=O)Nc3cc(Cl)ccc3OC)ccc21,i,i,35,i,i
O=C(NC1CCN(Cc2ccccc2)CC1)c1cn(-c2ccc(F)cc2)nn1,i,i,i,i,i
COc1cccc(C2CC(=O)Nc3n[nH]c(-c4ccccc4)c32)c1 (stereo not drawn),i,i,63,68,i
CC1CCN(c2ccc3nnc(CCC(=O)NCc4ccc(CN5CCOCC5)o4)n3n2)CC1,31,i,i,i,i
Cc1cccnc1C(=O)N1CCC(c2cc(=O)n3[nH]ccc3n2)CC1,i,i,i,i,i
Cc1ccc2nc(-c3ccccc3O)c(Nc3ccc(Cl)cc3)n2c1,i,i,i,i,76
CC(C)CN1C[C@@H]2C(=O)NC3(CCN(C(=O)c4ccccc4)CC3)[C@@H]2C1,i,i,i,i,i
Cc1nn(C)cc1CN1CCOC(c2cccc(-c3cccc(C(N)=O)c3)n2)C1 (stereo not drawn),i,i,i,i,i
CSc1cccc(NC(=O)CCCC2=NS(=O)(=O)c3ccccc3N2)c1,i,i,i,i,i
CN(C)c1nccnc1C1CN(C(=O)c2ccc3c(c2)OCO3)CCO1 (stereo not drawn),i,i,i,i,i
CCC(Sc1cccc(NC(=O)C2CCCCC2)c1)C(=O)Nc1cc([N+](=O)[O-])ccc1C (stereo not drawn),i,i,i,i,63
CCOc1ccc2c(c1)c(=O)c(C(=O)c1ccc(C)cc1)cn2CC(=O)Nc1ccc(OC)cc1,i,i,i,56,i
COc1cc(C(=O)Nc2cccc(CCc3nc4ccc(C)cc4[nH]3)c2)cc(OC)c1OC,i,i,i,i,i
COc1ccc2[nH]c(CN3CCOCC3c3ncc(C)[nH]3)cc2c1 (stereo not drawn),i,i,i,i,i
Cc1ccc(S(=O)(=O)[C@H]2CS(=O)(=O)C[C@@H]2NC2CCCC2)cc1,i,i,i,i,i
O=c1c2nnn(Cc3ccccc3)c2ncn1Cc1nc(-c2cccc(Cl)c2)no1,i,i,36,i,i
COCCNC(=O)Cn1c(=O)n(Cc2ccccc2)c(=O)c2c3c(sc21)CCC3,i,i,59,i,i
Cc1ccccc1NC(=O)Cn1c(C)ncc(-c2nc(-c3ccccc3)cs2)c1=O,i,i,i,i,i
CC(=O)Nc1ccc(C(=O)OCc2cc(=O)n3c4c(sc3n2)CCCC4)cc1,i,i,i,37,i
CC(Oc1ccc(F)cc1)C(=O)Nc1ccc2c(c1)NC(=O)CO2 (stereo not drawn),i,i,i,i,i
O=C(Cc1nc(-c2ccccc2)n[nH]1)Nc1ccc(F)cc1F,i,i,i,i,i
Cc1ccn2c(=O)c(NC(=O)Cc3ccc(Cl)cc3)c(C)nc2c1,i,i,i,i,i
SMILES,USP28 inh,USP10 inh,USP30 block,USP17 block,USP8 inh
O=C(Nc1ccc(Cl)cc1F)c1cc(-c2cccnc2)n[nH]1,i,i,41,i,i
Cc1cc(C)c(NC(=O)CSc2nnc(-c3cc(C)[nH]n3)n2N)c(C)c1,i,i,i,i,i
O=C(CCOc1ccccc1F)N1CCC(c2cnccn2)CC1,i,i,i,i,i
Cc1cc(N2CCOCC2)nc(N2CCN(C(=O)COc3ccccc3)CC2)n1,i,i,i,i,i
Cc1ccc(Cn2c(=O)c3ccccc3n3c(CCC(=O)N4CCN(C(=O)c5ccco5)CC4)nnc23)cc1,i,i,i,42,i
O=C(CCc1nnc2n(Cc3ccccc3)c(=O)c3ccccc3n12)NCc1ccc2c(c1)OCO2,i,44,i,39,39
CC(Oc1ccc(Cl)cc1)C(=O)Nc1ccc2c(c1)CCC2 (stereo not drawn),i,i,31.8,i,i
O=C(Nc1cccc(Cl)c1Cl)N1CCCN(Cc2ccc(F)cc2)CC1,i,i,i,i,i
CC(C)CNc1nc2c(cc1C(=O)NCC1CC1)CCNCC2,i,i,45,i,i
CCOC(=O)C1(Cc2cc(-c3ccc(F)cc3)no2)CCCN(Cc2cnc(C)n2C)C1 (stereo not drawn),i,i,36,i,i
COc1ccc(NC(=O)O[C@@H]2CO[C@H]3[C@@H]2OC[C@@H]3Nc2nccc(-c3ccccc3)n2)cc1,i,i,i,i,i
O=C(O)c1ccc(C(=O)N2CCc3nc4ccccc4n3CC2)cc1,i,i,i,i,i
O=C(Cn1c(=O)n(C2CC2)c(=O)c2nscc21)Nc1ccccc1,i,i,i,i,i
Cc1noc2nc(C)n(CC(=O)NCc3ccccc3Cl)c(=O)c12,i,i,i,i,i
CCc1noc(Cn2cnc3c4ccccc4n(CC(=O)NC4CCCCC4)c3c2=O)n1,53,i,69,46,i
O=C(c1ccc(Cn2c(=O)[nH]c3ccccc3c2=O)cc1)N1CCN(c2ccc(F)cc2)CC1,i,i,48,i,i
O=C1c2ccccc2S(=O)(=O)N1Cc1ccc2nsnc2c1,35,i,i,i,i
O=S(=O)(c1cccc2cccnc12)N1CCc2nc3ncc(Cl)cc3cc2C1,i,i,i,i,i
O=C(Cn1c(=O)[nH]c2ccccc2c1=O)N[C@@H](C(=O)O)c1ccccc1,i,i,i,i,i
Cc1nn(-c2cc(N3CCOCC3)ncn2)c(C)c1CCC(=O)Nc1ccc(C(C)C)cc1,i,i,i,65,i
Cc1ccc(C)c(CN2CCC(CNC(=O)CCc3nnc4ccc(N5CCCCC5)nn34)CC2)c1,33,i,i,i,i
O=C(Cc1ccc(Br)cc1)Nc1ccc2c(c1)OCO2,i,i,i,44.2,i
O=C(Cn1cnc2cc([N+](=O)[O-])ccc2c1=O)NCc1ccc2c(c1)OCO2,i,i,i,i,39.1
O=C(Nc1ccccc1F)C1=NOC2(CCNCC2)C1,39,i,34,34,i
CCc1noc(-c2ccc(-n3cnc(C(=O)N(C)C4CCCCC4)c3)nc2)n1,i,i,i,i,i
SMILES,USP28 inh,USP10 inh,USP30 block,USP17 block,USP8 inh
CCc1ccc(CN2CC[C@H]3[C@H]2CCN3C(=O)c2cnn(C)c2)o1,i,i,i,i,i
COc1cccc(Nc2nc3c(S(=O)(=O)c4ccccc4)nnn3c3ccccc23)c1,nt,i,nt,85,38
CCc1noc(-c2ccc(OCC(=O)Nc3ccccc3C(C)C)cc2)n1,i,i,i,41,i
CCCC(=O)NC1(c2nc(-c3cccnc3)no2)CCCCC1,i,i,i,i,i
Cc1cccc(-n2cc(-c3ccccc3)c3c(NCc4ccc(F)cc4)ncnc32)c1,i,i,i,i,i
O=C(NCC1(c2ccccc2)CCC1)c1nc2n(n1)-c1ccccc1S(=O)(=O)N2,i,39,i,i,i
COc1cccc2cccc(O)c12,i,i,i,85,i
